Screens from PubChem.
Only some compounds are listed: those with a hit (about 2.5% of all), similar ones and a draw of the others.
Rce1 inhib: yeast Ras-converting enzyme inhibition | yeast membranes, quenched prenylated peptide cleavage fluorescence | calls only | 0.27% of 290,000 active;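 active means fall in fluorescence gain of 50% or more versus controls, with final raw signal at or below 3038400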;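 further: plate controls were neutral control wells for no effect and wells lacking membranes for full effect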
MEKK2 mut-MEK5: signal of MEK5 binding to mutant human MEKK2 PB1 domain; bead flow cytometry, Alexa488-MEK5 binding to MEKK2 mutant; AID 1530; 0.35% of 290,000 active; percent response, % at 10 µM; in the data active means percent response above about 24%, passing the limit was not always enough
MEKK3 PB1 HTS: MEKK3-MEK5 PB1 interaction, increase or decrease | binding response (% of control), % at 10 µM | bead-based flow cytometry, Alexa488-MEK5 binding to MEKK3; actives lie on both sides; 0 = blocked by unlabeled MEK5, 100 = vehicle | AID 1529 | 1.4% of 290,000 active;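 active means binding response more than 3 SD above or below the average of its plate-row segment, actives on both sides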;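 further: Alexa488 bead fluorescence after subtracting the streptavidin-only scavenger bead signal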
Target sequence (Q99759 whole entry, looked up): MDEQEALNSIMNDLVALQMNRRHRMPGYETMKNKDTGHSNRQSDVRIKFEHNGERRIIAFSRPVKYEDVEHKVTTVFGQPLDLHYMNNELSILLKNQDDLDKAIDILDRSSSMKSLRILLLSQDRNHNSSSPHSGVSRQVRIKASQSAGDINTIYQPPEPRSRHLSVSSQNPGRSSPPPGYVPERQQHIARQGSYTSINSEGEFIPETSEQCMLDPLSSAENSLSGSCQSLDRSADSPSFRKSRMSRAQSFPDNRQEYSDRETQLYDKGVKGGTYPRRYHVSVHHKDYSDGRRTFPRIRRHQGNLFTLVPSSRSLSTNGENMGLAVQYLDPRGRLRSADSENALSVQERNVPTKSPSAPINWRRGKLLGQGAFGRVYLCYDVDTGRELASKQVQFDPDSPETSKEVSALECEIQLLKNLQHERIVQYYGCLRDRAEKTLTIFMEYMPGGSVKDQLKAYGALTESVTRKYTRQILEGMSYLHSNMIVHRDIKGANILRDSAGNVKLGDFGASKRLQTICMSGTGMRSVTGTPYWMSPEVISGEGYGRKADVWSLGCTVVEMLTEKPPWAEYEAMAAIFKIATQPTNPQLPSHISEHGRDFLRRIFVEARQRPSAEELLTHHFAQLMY
UBC13 inh: human UBC13 polyubiquitination inhibition; UBC13 polyubiquitin chain formation, TR-FRET; inhibition, % at 20 µM; 0.47% of 330,000 active; in the data active means inhibition above about 45%, passing the limit was not always enough
MEKK2wt PB1 HTS: raises or lowers MEK5 binding to wildtype human MEKK2 PB1 domain | binding response (% of control), % at 10 µM | 1.1% of 290,000 active | bead flow cytometry, Alexa488-MEK5 binding to MEKK2 WT; actives lie on both sides | AID 1531 | Q9Y2U5; in the data active means binding response below about 67% or above about 130%
MEKK2wt confirm: raises or lowers MEK5 binding to wildtype human MEKK2, retest | shares compounds with MEKK3 PB1 HTS | binding response (% of control), % at 10 µM | bead flow cytometry, Alexa488-MEK5 binding to MEKK2 WT; actives lie on both sides | 2.4% of 5,900 active; in the data active means binding response below about 16% or above about 210%; inactive means in between
MEKK2mut-MEK5: signal of MEK5 binding to mutant human MEKK2, retest | shares compounds with MEKK3 PB1 HTS | bead flow cytometry, Alexa488-MEK5 binding to MEKK2 mutant | percent response, % at 10 µM | 2% of 5,900 active | AID 1893; in the data active means percent response mostly above about 71%, no sharp cut-off; inactive means mostly below about 38%;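 further: higher means compound restores mutant binding toward wildtype level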
MEKK3 confirm: confirmation of inhibitors of MEK5 binding to human MEKK3 | bead flow cytometry, Alexa488-MEK5 binding to MEKK3; active compounds read low | 1.8% of 5,900 active | shares compounds with MEKK3 PB1 HTS | binding response (% of control), % at 10 µM;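 active means binding response below 72% of control, or above a set upper limit, though filed actives all read lower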;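 further: 100% = DMSO only wells and 0% = binding blocked by excess unlabeled MEK5; lower values mean stronger disruption of MEK5 binding to MEKK3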
* marks the source's active call; other numbers are inactive results; i = inactive; / = no result shown; [ ] = dose if it differs, or a comment.

SMILES | Rce1 inhib | MEKK2 mut-MEK5 | MEKK3 PB1 HTS | UBC13 inh | MEKK2wt PB1 HTS | MEKK2wt confirm | MEKK2mut-MEK5 | MEKK3 confirm
CN1CCS/C1=C/C=C1/SC(=S)N(Cc2ccccc2)C1=O | i | -2 | 95 | / | 69 | / | / | /
COc1ccc(NC(=O)c2sc3nc(Cc4ccccc4)cc(C(F)(F)F)c3c2N)cc1OC | i | 2 | 159* | 1 | 110 | 39 | -25 | 35*
O=C1CCC(C(=O)Nc2cccc(S(=O)(=O)Nc3ccccc3F)c2)=NN1 | / | / | / | 9 | / | / | / | /
CCS(=O)(=O)c1ccc(O)c(NC(=O)COc2ccc(C)cc2)c1 | i | 0 | 154* | 12 | 106 | 109 | 7 | 101
COc1ccc(NS(=O)(=O)c2cccc(C(=O)NC3CCN(Cc4ccccc4)CC3)c2)cc1 | i | -4 | 77*[inhibitor] | 1 | 110 | 120 | 7 | 105
CN(C)c1ccc(NC(=O)CCN2CCN(c3ccccn3)CC2)cc1 | i | 0 | 97 | 1 | 99 | / | / | /
Cc1nn(C)cc1CNC(=O)c1cccc(Br)c1 | i | 8 | 122* | -8 | 96 | 99 | 2 | 97
Cc1noc(C)c1CCC(=O)NC1CCCN(Cc2ccc(CC(C)C)cc2)C1 (configuration not stated) | i | -1 | 104 | 2 | 108 | / | / | /
O=c1c2cc(N3CCOCC3)ccc2[nH]c(=S)n1CCCN1CCCCCC1 | i | 13 | 101 | -15 | 148* | 125 | 10 | 99
CSc1ccccc1NC(=O)CN(C)Cc1ccc(Br)cc1 | i | 22 | 106 | 12 | 106 | / | / | /
COc1ccc(NC(=O)C2=C(C)Nc3nc(CCCO)nn3C2c2ccc(OC)c(OC)c2)cc1 (configuration not stated) | i | 2 | 104 | -16 | 103 | / | / | /
COc1ccc(C2c3c(ncn(CCN4CCOCC4)c3=N)Oc3ccc4ccccc4c32)cc1OC (configuration not stated) | i | 21 | 109 | 9 | 163* | 153 | 28 | 107
CC(OC(=O)C1CCN(S(=O)(=O)c2ccc(F)cc2)CC1)C(=O)NC1CCCCC1C (configuration not stated) | i | / | / | 0 | / | / | / | /
C#CCOCCOCCOCCNc1nc(N2CCOCC2)nc(N2CCN(C(=O)[C@H](Cc3cc4ccccc4[nH]3)n3cc([C@@H](N)C(C)CC)nn3)CC2)n1 (some centres not stated) | i | 11 | 101 | 26 | 126 | / | / | /
Cc1cc(C)cc(NC(=O)CN2CCC(NC(=O)c3ccccc3F)CC2)c1 | / | 8 | 104 | 7 | 135* | 117 | 6 | 101
CCCCCc1ccc(OCCC[n+]2ccccc2)c(CCCCC)c1 | i | 19 | 96 | 30 | 145* | 146 | 30 | 104
NC(=O)c1c(NC(=O)CN2CCOCC2)sc2c1CCC2 | i | 6 | 113 | 0 | 110 | / | / | /
CCC(C)NCCOCCOc1cc(C)c(Cl)c(C)c1 (configuration not stated) | i | 7 | 102 | -3 | 107 | / | / | /
COC(=O)c1cc(C#N)c(Oc2ccccc2OC)nc1C | i | 0 | 103 | -4 | 105 | / | / | /
COc1ccc(N=C2S/C(=C\c3ccc(Cl)c([N+](=O)[O-])c3)C(=O)N2CCN(C)C)cc1 | i | 69* | 106 | 33 | 182* | 135 | 42 | 103
CC(NC(=O)CN1CCOCC1)c1ccc(F)cc1 (configuration not stated) | i | 8 | 105 | 4 | 109 | / | / | /
COc1ccc(Cl)cc1NC(=O)C[n+]1cccc(C)c1 | i | -2 | 94 | 7 | 101 | / | / | /
Cc1nc(Nc2ccc(Cl)cc2)c(C#N)c(=O)[nH]1 | i | 6 | 114 | -2 | 109 | / | / | /
Cc1ccc(C(=O)Nc2ccc(NC(=O)c3ccc(C)o3)cc2)o1 | i | 3 | 104 | -4 | 99 | / | / | /
CN1CCN(c2ccc(NC(=O)c3ccc(-c4ccc(Cl)cc4)o3)cc2)CC1 | i | 43* | 108 | 20 | 171* | 195 | 72* | 114
SMILES | Rce1 inhib | MEKK2 mut-MEK5 | MEKK3 PB1 HTS | UBC13 inh | MEKK2wt PB1 HTS | MEKK2wt confirm | MEKK2mut-MEK5 | MEKK3 confirm
CCCCc1c(C)nc2ccc(Br)cc2c1SCCC#N | i | 21 | 101 | / | 106 | / | / | /
O=C(COC(=O)COc1ccc(Cl)cc1Cl)Nc1cccnc1Cl | i | -1 | 137* | -4 | 105 | 103 | 2 | 102
COCCNC(=O)c1cn(C)c2ccccc2c1=O | i | -14 | 70*[inhibitor] | -4 | 74 | 98 | -8 | 96
O=S(=O)(c1ccc(F)cc1)c1nc(-c2ccco2)oc1Nc1ccc(F)cc1 | / | 0 | 137* | -6 | 105 | 94 | -4 | 98
O=C(CCC(=O)N1CCOc2ccccc21)NCCCN1CCN(Cc2ccccc2)CC1 | i | -1 | 102 | 4 | 107 | / | / | /
COc1ccc(C2c3ccc(O)cc3Oc3ncn(CCN4CCOCC4)c(=N)c32)cc1 (configuration not stated) | i | -14 | 93 | -2 | 97 | / | / | /
Cc1ccccc1NC(=O)C1(NC(=O)c2cccc(N3C(=O)CSC3c3ccccc3)c2)CCCCC1 (configuration not stated) | i | 6 | 122* | 3 | 103 | 103 | 1 | 101
O=C(c1ccco1)N1CCN(C(=O)c2ccc(COc3ccc4c(c3)CCC4)o2)CC1 | i | -9 | 0.0*[inhibitor] | 0 | -4.0*[inhibitor] | 98 | -1 | 99
O=C(NCc1ccccc1)NC(=O)c1ccc(Cl)cc1 | i | 8 | 102 | 6 | 109 | / | / | /
Oc1ccccc1-c1nc(NCc2ccco2)c2ccccc2n1 | i | -4 | 100 | 13 | 101 | / | / | /
Cc1cc2nc(-c3ccc(SCC(=O)Nc4ccc(S(=O)(=O)N5CCCC5)cc4)nc3)[nH]c2cc1C | i | 1 | 132* | 2 | 105 | 94 | 0 | 98
CCOC(=O)N1CCN(S(=O)(=O)c2ccc(C(=O)N(CCCN(C)C)c3nc4ccc(Cl)cc4s3)cc2)CC1 | i | 30* | 108 | 8 | 153* | 132 | 15 | 103
COc1ccc(-c2oc(=O)c3cc(OC)c(OC)cc3c2C#CCCCO)cc1 | / | / | / | 35 | / | / | / | /
COc1ccc(NC(=O)NCCCN2CCC(Cc3ccccc3)CC2)cc1 | i | -6 | 90 | -4 | 96 | / | / | /
Cc1oc(-c2ccccc2)cc1C(=O)NCc1ccncc1 | i | 13 | 102 | -1 | 56*[inhibitor] | 104 | -4 | 99
Cc1cc(C)n(-c2nc(NCCN(C)C)c3c4c(sc3n2)CCCC4)n1 | i | 28 | 88 | 16 | 147* | 137 | 31 | 105
Cc1nn(-c2ccccc2)c(N)c1C(c1ccc(C(C)C)cc1)c1c(C)nn(-c2ccccc2)c1N | i | 0 | 146* | -8 | 106 | 96 | 0 | 97
